According to PubChem BioAssay:
Activity calls are given as the source filed them.

How the values were obtained:
Albumin (Bos taurus) = Albumin (Bos taurus) (UniProt P02769); assay: bovine serum albumin binders on microarray, profiling panel, artefact control for SMM control protein annotation, biochemical, small-molecule microarray, Alexa647 label, 635/667 nm fluorescence (AID 1118); details: BSA-A647 binding, fluorescence 635 nm, higher = more signal;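 also: score merges 667 nm emission intensity and signal-to-noise per printed compound spot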
[1] = small-molecule microarray binders of probe aXIP, primary screen, biochemical, NeuroSMM set, 635/667 nm fluorescence (AID 1119); details: higher = more signal, called active from +8 up or from −8 down;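 also: probe is the protein aXip251-270 applied at 1 µg/mL to compound-printed slides; binding of probe to printed compounds measured as 667 nm fluorescence plus signal to noise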
[2] = small-molecule binders of probe aNOTCH3, primary screen, biochemical, small-molecule microarray, 635/667 nm fluorescence (AID 1120); details: higher = more signal;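 also: probe is a biotin-tagged antibody raised against NOTCH3 rather than NOTCH3 protein; score merges spot fluorescence near 667 nm with spot signal to noise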
[3] = small-molecule binders of probe aNOTCH2, primary screen, biochemical, small-molecule microarray, 635/667 nm fluorescence (AID 1121); details: higher = more signal;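 also: score merges feature fluorescence read at 667 nm with its signal to noise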
[4] = molecular target: Carbonic anhydrase 2 (Homo sapiens) (UniProt P00918); assay: CAII small-molecule binders, profiling panel, biochemical, small-molecule microarray, Alexa647-labelled CAII (AID 1122); details: CAII-A647 binding fluorescence, higher = more signal
[5] = COS7 lysate on small-molecule microarray, probe aHis, 635 nm (AID 1123); details: COS7 cell lysate, fluorescence, higher = more signal;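 also: z-score combines 667nm fluorescence intensity with signal-to-noise per printed compound spot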
[6] = compound binding in COS7 lysate, probe aLAP1, primary screen, cell lysate, small-molecule microarray (AID 1124); details: probe aLAP1, fluorescence, higher = more signal;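 also: lysate comes from COS7 cells expressing LAP1 and is applied at 0.3 µg/mL; score merges spot fluorescence near 667 nm with signal-to-noise over triplicate slides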
Sam68 (KHDRBS1) = assay: Sam68 small-molecule binders, primary screen, biochemical, small-molecule microarray, 635 nm fluorescence (AID 1125); details: small-molecule microarray binding, higher = more signal;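 also: score merges 667 nm channel intensity with signal to noise over triplicate slides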
[7] = system: Chordin-like protein 2 (CHRDL2); assay: CHRDL2 small-molecule binders, primary screen, biochemical, small-molecule microarray, 635 nm fluorescence (AID 1126); details: small-molecule microarray binding, fluorescence 635 nm; higher = more signal;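 also: printed compound slides probed with Chrdl2 protein at 4 µg/mL for 1 h at 4 C; score merges 667 nm emission intensity with signal to noise over three replicate slides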
[8] = molecular target: Concanavalin-A (Canavalia ensiformis) (UniProt P02866); assay: ConA small-molecule binders, primary screen, artefact control for SMM control protein annotation, biochemical, small-molecule microarray, Alexa647 label, 635 nm (AID 1127); details: ConA-A647 binding fluorescence, higher = more signal;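 also: z combines 667 nm emission intensity with signal-to-noise across three replicate slides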
Sequence of Concanavalin-A (Canavalia ensiformis) (P02866 whole entry, looked up): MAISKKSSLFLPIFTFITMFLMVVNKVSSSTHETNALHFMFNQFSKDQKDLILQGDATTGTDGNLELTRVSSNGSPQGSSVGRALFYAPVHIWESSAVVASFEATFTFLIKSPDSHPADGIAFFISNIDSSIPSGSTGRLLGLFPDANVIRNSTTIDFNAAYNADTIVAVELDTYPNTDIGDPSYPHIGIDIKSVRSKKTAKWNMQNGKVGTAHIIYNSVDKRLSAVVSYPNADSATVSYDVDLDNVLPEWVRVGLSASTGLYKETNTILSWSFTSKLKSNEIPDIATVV

Sequence of Albumin (Bos taurus) (P02769 whole entry, looked up): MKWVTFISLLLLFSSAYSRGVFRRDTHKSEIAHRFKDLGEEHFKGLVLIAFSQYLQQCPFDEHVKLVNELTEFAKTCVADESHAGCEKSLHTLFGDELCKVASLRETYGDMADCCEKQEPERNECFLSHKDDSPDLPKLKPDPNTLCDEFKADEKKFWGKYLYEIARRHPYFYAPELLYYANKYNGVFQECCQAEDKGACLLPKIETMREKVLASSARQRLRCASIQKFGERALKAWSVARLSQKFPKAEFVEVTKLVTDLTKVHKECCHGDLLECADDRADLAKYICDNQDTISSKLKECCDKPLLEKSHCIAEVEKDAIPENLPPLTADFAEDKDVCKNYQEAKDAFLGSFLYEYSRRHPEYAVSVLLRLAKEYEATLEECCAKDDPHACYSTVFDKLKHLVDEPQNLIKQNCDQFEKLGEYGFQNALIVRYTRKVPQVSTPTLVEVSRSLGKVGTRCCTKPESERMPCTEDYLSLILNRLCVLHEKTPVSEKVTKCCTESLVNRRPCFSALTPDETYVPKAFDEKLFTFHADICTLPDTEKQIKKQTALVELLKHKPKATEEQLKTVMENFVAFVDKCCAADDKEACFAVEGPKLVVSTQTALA

SMILES | composite z-score (Albumin (Bos taurus)) | composite Z-score [1] | composite z-score [2] | composite z-score [3] | composite z-score [4] | composite z-score [5] | composite z-score [6] | composite z-score (Sam68 (KHDRBS1)) | composite z-score [7] | composite z-score [8]
[N-]=[N+]=NCc1ccccc1[C@H]1OC(c2ccc(OCCCO)cc2)=N[C@@]1(CCS(=O)(=O)c1ccccc1)C(=O)N1CCOCC1 | 1.05 | 1.09 (inactive) | 0.515 | 0.268 | 0.819 | 3.05 | 0.362 | 1.3 | -0.584 | 1.11
Cc1ccc(S[C@]2(C(=O)NCc3ccccc3)CC(=O)N(Cc3ccccc3)[C@@H]2c2ccc(CO)cc2)cc1 | -0.398 | 0.115 (inactive) | -0.25 | -0.149 | 0.654 | 1.86 | 0.569 | 0.176 | -0.525 | 0.423
C=CCNC(=O)[C@@H]1[C@H]2C(=O)O[C@H](c3ccccc3)[C@H](c3ccccc3)N2[C@H](c2ccc(O)cc2)[C@@]12C(=O)N(C(=O)OCCOC)c1ccccc12 | 0.752 | -0.155 (inactive) | -0.0716 | -0.143 | 0.519 | 2.23 | 0.334 | 1.28 | -0.49 | -0.18
COCCOC(=O)N1C(=O)[C@@]2(c3cc(C#CCNC(N)=O)ccc31)[C@H](c1ccc(O)cc1)N1[C@H](c3ccccc3)[C@H](c3ccccc3)OC(=O)[C@H]1[C@@H]2C(=O)Nc1nc2ccccc2s1 | 0.0631 | -0.162 (inactive) | 0.111 | -0.0432 | 0.266 | 1.17 | 0.243 | 0.942 | 0.554 | 1.09
O=C1C2C=CC(C(O)c3ccc(B(O)O)cc3)N(Nc3ccccc3)C2C(=O)N1c1ccccc1 (stereo not given) | 0.764 | 0.387 (inactive) | 0.127 | -0.0438 | 0.793 | 0.408 | -0.0389 | -0.346 | -0.0149 | -0.874
C=CCC(OC(C)=O)[C@@H]1[C@@H](N(Cc2ccc(-c3ccccc3)cc2)C(=O)Cc2ccc(OC)cc2)c2cc(OCCCO)ccc2N1C(=O)c1ccc2ccccc2n1 (stereo not given in full) | 0.0184 | 0.245 (inactive) | 0.0522 | -0.182 | 0.195 | 0.514 | 0.123 | -0.959 | 0.0504 | 0.177
COc1ccc(NN2C(C(O)c3ccc(OC)c(OCc4ccccc4)c3)C=CC3C(=O)N(C4CCCCC4)C(=O)C32)cc1 (stereo not given) | 0.976 | 0.745 (inactive) | 0.252 | -0.122 | 0.274 | 2.52 | 0.0516 | 1.24 | 0.275 | 1.11
C=CCC(OC(C)=O)[C@@H]1[C@@H](N(Cc2cccc3ccccc23)C(=O)c2ccc(C)cc2)c2cc(OCCCO)ccc2N1C(=O)Cc1ccc(OC)cc1 (stereo not given in full) | 0.15 | -0.858 (inactive) | 0.114 | -0.127 | 0.112 | 0.223 | -0.0098 | 0.175 | 0.352 | 0.0517
CCCCCN1CC=CC23O[C@@H]4/C=C\CCCOC(=O)C4[C@H]2C(=O)N(CCCCCCO)[C@@H]3C1=O (stereo not given in full) | -0.0739 | -0.328 (inactive) | -0.262 | -0.153 | 0.858 | 2.05 | 1.14 | -0.542 | -1.01 | -0.74
N[C@@H](Cc1ccccc1)Cn1cc(-c2ccccc2)nn1 | 0.656 | -0.254 (inactive) | 0.0879 | -0.053 | -0.062 | 0.281 | 0.954 | 0.406 | 0.53 | -0.109
Cc1cc(C)cc(N2C(=O)CS(=O)(=O)C2c2cccc([N+](=O)[O-])c2)c1 (stereo not given) | 0.785 | 1.97 (inactive) | 0.799 | 0.189 | 0.547 | 1.73 | 1.36 | 0.828 | 0.433 | 0.989
COc1ccccc1CN1C(=O)c2ccccc2[C@@H](C(=O)NCCN2CCOCC2)[C@@H]1c1ccc(CO)cc1 | 0.305 | -0.275 (inactive) | -0.0824 | -0.0548 | 0.769 | 1.29 | 1.08 | 0.287 | -0.159 | -0.15
Cc1cc(C)c(C(O)C2C=CC3C(=O)N(c4ccccc4)C(=O)C3N2Nc2ccc(C#N)cc2)c(C)c1 (stereo not given) | 1.07 | 0.902 (inactive) | 0.0649 | 0.115 | 0.743 | 3.02 | 0.629 | 1.35 | -0.183 | 1.19
C=CCOC(=O)[C@H]1[C@@H]2C(=O)O[C@@H](c3ccccc3)[C@@H](c3ccccc3)N2[C@@H](c2ccc(OCCOC(=O)[C@@H]3C[C@@H]4C(=O)N5CCC[C@H]5C(=O)N4[C@@H]3c3ccc(O)cc3)cc2)[C@]12C(=O)Nc1ccccc12 | -0.854 | 0.0088 (inactive) | 0.299 | -0.104 | 0.268 | 1.36 | 0.261 | 1.33 | 1.03 | 0.93
COc1ccc(CCN2C(=O)[C@@]3(Cc4ccccc42)c2ccccc2C(=O)N(Cc2ccccc2Cl)[C@H]3c2ccc(CO)cc2)cc1 | -0.091 | -0.0503 (inactive) | -0.125 | -0.137 | 0.855 | -0.247 | 0.296 | -0.383 | -1.06 | -0.199
O=C(O)[C@H]1C[C@H]2C(=O)NCC(=O)N2[C@H]1c1ccc(O)cc1 | 0.346 | 0.289 (inactive) | 0.791 | -0.0761 | 0.688 | 0.921 | 0.0741 | 0.0505 | 1.26 | 0.482
Cc1ccc(S[C@]2(C(=O)NCC(C)C)CC(=O)N(Cc3ccccc3Cl)[C@@H]2c2ccc(CO)cc2)cc1 | -0.968 | -0.12 (inactive) | -0.312 | -0.162 | 0.738 | 0.678 | -0.0092 | -0.897 | -0.796 | -1.88
COc1ccc([Si](C)(C)[C@@H]2[C@@H](CCn3cc([C@H](O)c4ccccc4)nn3)O[C@]3(C(=O)N(Cc4ccc(N5C(=O)c6cccc7cccc5c67)cc4)c4ccccc43)[C@H]2C)cc1 | 0.033 | -0.196 (inactive) | -0.13 | -0.155 | 0.403 | 0.791 | 0.017 | 0.268 | -0.177 | -0.13
COc1cc2c(cc1OC)CN(C(=O)[C@@H]1[C@H]3C(=O)O[C@H](c4ccccc4)[C@H](c4ccccc4)N3[C@H](c3ccccc3OCCO)[C@@]13C(=O)Nc1ccc(C#CCNC(N)=O)cc13)CC2 | 0.301 | 0.545 (inactive) | 0.37 | -0.0251 | 0.377 | 2.65 | 1.15 | 1.31 | 0.981 | 1.11
COCCOC(=O)N1C(=O)[C@@]2(c3cc(C#CCNC(N)=O)ccc31)[C@H](C(=O)N1CCc3cc(OC)c(OC)cc3C1)[C@H]1C(=O)O[C@H](c3ccccc3)[C@H](c3ccccc3)N1[C@@H]2c1ccc(OCCO)cc1 | -0.717 | 0.202 (inactive) | 0.289 | -0.186 | 0.225 | 0.423 | 0.406 | 0.398 | 0.286 | 1.09
COc1cccc(C(=O)O[C@H]2CC[C@]3(C)C4=C(CCC3C2(C)C)[C@]2(C)CC[C@H]([C@H](C)CCCC(C)C)[C@@]2(C)CC4)c1 (stereo not given in full) | 0.111 | -0.424 (inactive) | -0.0414 | -0.132 | 0.202 | 0.279 | -0.147 | 0.166 | 0.585 | 0.254
C=C[C@@H](COC(C)=O)N(Cc1ccc([N+](=O)[O-])cc1)S(=O)(=O)c1ccc(Br)cc1 | 0.812 | 0.181 (inactive) | -0.0647 | -0.0089 | 0.448 | 0.432 | 0.442 | 0.573 | 0.241 | 1.11
C=CCC(OC(C)=O)[C@@H]1[C@@H](N(Cc2ccc(-c3cccc(C(F)(F)F)c3)o2)C(=O)c2ccc(C)cc2)c2cc(OCCCO)ccc2N1C(=O)c1ccc(-c2ccccc2)cc1 (stereo not given in full) | -0.405 | 0.244 (inactive) | 0.0026 | -0.115 | 0.376 | -0.0056 | -0.0012 | -0.597 | 0.031 | 0.854
COc1ccc(C(O)C2C=CC3C(=O)N(c4ccccc4)C(=O)C3N2Nc2ccc([N+](=O)[O-])cc2)cc1OCc1ccccc1 (stereo not given) | 0.927 | -0.114 (inactive) | 1.33 | 0.708 | 0.591 | 1.53 | 1.22 | 1.16 | 0.471 | 1.14
O=C1C[C@]2(c3ccc([N+](=O)[O-])cc3)C(=O)N(CC(F)(F)F)c3cc(CO)ccc3[C@H]2N1CC12CC3CC(CC(C3)C1)C2 | -0.0746 | -0.171 (inactive) | -0.0362 | -0.168 | 0.499 | 1.15 | -0.221 | -0.0575 | 0.167 | 0.556
CC(C)(C)N1CC=CC23O[C@@H]4/C=C\CCCOC(=O)C4[C@H]2C(=O)N(CCO)[C@@H]3C1=O (stereo not given in full) | 0.268 | 0.103 (inactive) | -0.36 | -0.204 | 0.872 | 0.575 | 0.29 | -0.13 | -0.0702 | -0.0702
O=C1N(CCS(=O)(=O)c2ccccc2)Cc2ccccc2[C@H]2OC(c3ccc(OCCCO)cc3)=N[C@@]12CCS(=O)(=O)c1ccccc1 | -0.284 | 1.81 (inactive) | -0.0247 | -0.0586 | 0.524 | 2.64 | 0.708 | 1.3 | 0.242 | 1.22
O=C(OCCF)C1=CCC(c2cccc(Cl)c2)O1 (stereo not given) | 0.374 | 0.13 (inactive) | -0.191 | -0.199 | 0.593 | 0.751 | 0.142 | 0.748 | -0.165 | 0.532
